An excerpt weighted towards active compounds, which were near 4.5% of everything screened.
Gli-Sufu block = blocks Gli-Sufu signaling in a luciferase reporter; 0.74% of 340,000 active; inhibition, % at 5 µM; Sufu-KO-LIGHT fibroblasts, Gli luciferase reporter luminescence;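 active means inhibition above about 55%, limit read from the data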;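 further: 0% = DMSO-treated cells and 100% = wells with medium but no cells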
697 NFkB inh = inhibitors of the PMA/ionomycin-induced NF-kB reporter in 697 B cells; 697 B-cell NF-kB luciferase reporter, 16 h; AID 435022; inhibition, % at 4 µM; 0.33% of 330,000 active; in the data active means inhibition above about 35%
Beta apoptosis = beta cell apoptosis inhibition; INS-1E cytokine-induced death, ATP luminescence, 48 h; percent of positive-control rescue, neutral wells zero; protection from apoptosis, % (test concentration not listed); 0.8% of 300,000 active;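 active means Every replicate reaches about 75%, or at least half do and their mean reaches it too, limit read from the data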;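 further: 0% = cytokine-treated negative control wells and 100% = positive control rescue; higher means more ATP so stronger rescue from cytokine killing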
CSC inhib = cancer stem cell inhibition | 1.1% of 300,000 active | cancer stem cell-like cells viability, luminescence | inhibition, % at 7.5 µM; in the data active means inhibition above about 75%; tested in HMLE shEcad cells
Mdm2-MdmX inh = human Mdm2/MdmX binding inhibition; inhibition, % at 8 µM; SaOS-2 split-luciferase Mdm2/MdmX complementation, luminescence; 3% of 330,000 active;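 active means inhibition of at least 50% at 8 µM in the primary screen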
Jurkat NFkB inh = lowers PMA/ionomycin-induced NF-kB signal in Jurkat cells; PMA/ionomycin-induced NF-kB luciferase reporter, luminescence; inhibition, % at 4 µM; 0.53% of 330,000 active; AID 435003; in the data active means inhibition above about 50%
697 NFkB conf = inhibitors of the PMA/ionomycin-induced NF-kB reporter in 697 B cells, retest; inhibition, % at 4 µM; AID 449746; shares compounds with 697 NFkB inh; 35% of 2,000 active; 697 B-cell NF-kB luciferase, 16 h; in the data active means inhibition mostly above about 28%, no sharp cut-off; inactive means mostly below about 22%
Mdm2 MdmX conf = confirmation of human Mdm2/MdmX interaction inhibitors; shares compounds with Mdm2-MdmX inh; Mdm2-MdmX binding, luminescent assay; inhibition, % at 8 µM; 55% of 10,000 active; AID 489028; in the data active means inhibition above about 40%
Full FLuc ctr = inhibits full-length luciferase, flagging false Mdm2/MdmX hits | shares compounds with Mdm2-MdmX inh | SaOS-2 full-length luciferase counterscreen, luminescence | inhibition, % at 8 µM | 77% of 6,200 active;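 active means mean inhibition at 8 µM reaching about 37%, which flags the compound as non-specific, limit read from the data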;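 further: p53-null SaOS-2 cells with luciferase driven by a doxycycline-inducible promoter; compound on cells about two nights before reading with doxycycline added after day one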
Starred values were filed as active, the others as inactive; i = inactive; · = no result given.

SMILES	Gli-Sufu block	697 NFkB inh	Beta apoptosis	CSC inhib	Mdm2-MdmX inh	Jurkat NFkB inh	697 NFkB conf	Mdm2 MdmX conf	Full FLuc ctr
CN(C)c1ccc(C(O)Cc2nc3ccccc3n2C)cc1 (stereo not drawn)	-22.1	-269.2	1.4	-4.2	5.3	-107.4	-289.4	·	·
COc1ccc(C2=Nn3c(nnc3-c3ccccc3F)SC2)cc1OC1CCCC1	-28.1	i	8.7	82.0*	99.8*	22.0	i	86.0*	28.6
CN1c2ccccc2C(C)(C)C12CC(c1cccc(S(=O)(=O)N3CCCC3)c1)=NO2 (stereo not drawn)	10.4	i	37.5	4.9	69.1*	-66.0	i	64.5*	106.0*
CC(=O)Nc1nc(-c2ccc3ccccc3c2)cs1	-129.8	-236.5	7.8	-0.9	-254.7	-145.2	·	·	·
Cn1c(=O)c2c(ncn2CC(=O)OCC(=O)Nc2ccc(F)cc2F)n(C)c1=O	-14.6	-4.7	·	·	-12.0	4.5	·	·	·
O=C(N/N=C/c1ccc2c(c1)OCO2)c1cc(-c2ccccc2Cl)nc2ccccc12	1.2	-29.8	60.7	8.0	20.0	-2.5	·	·	·
Cc1sc2ncnc(N3CCC(C(=O)Nc4nc(-c5ccc(F)cc5)cs4)CC3)c2c1C	5.8	-282.1	·	35.7	94.2*	8.3	-45.5	90.0*	60.3*
O=C(Cc1ccc(Br)cc1)N1CCN(C(=O)c2ccco2)CC1	-4.2	-3.0	5.5	-0.6	-7.1	-2.1	·	·	·
Cc1cc(C)c(C(=O)NC2CCCc3c2cnn3-c2cccc(C)c2C)o1 (stereo not drawn)	1.5	-276.1	5.1	23.0	78.3*	20.4	-23.2	74.7*	42.9*
Cc1ncn(-c2ccccc2)c1-c1ccccc1	-0.5	-4.2	3.5	11.9	-3.3	-7.0	·	·	·
CN1c2ccccc2C(C)(C)C12CC(c1ccc(S(=O)(=O)N3CCCCC3)cc1)=NO2 (stereo not drawn)	17.7	i	11.9	·	65.1*	-53.5	i	73.7*	73.8*
Cc1ccc(-n2ncc3c(SCc4ccccn4)ncnc32)c(C)c1	-2.4	i	6.2	31.2	84.2*	-78.0	i	77.8*	27.6
N=c1ccn2c(n1)OC1C(O)C(CO)OC12 (stereo not drawn)	34.4	54.3*	11.5	9.7	69.2*	28.1	59.7*	72.1*	45.7*
Cc1ccc(C(=O)C[n+]2cc(-c3ccc(C)cc3)n3c2CCCCC3)cc1	88.4*	80.5*	124.9*	9.6	53.2*	46.2	54.2*	53.5*	48.1*
O=[N+]([O-])c1ccc(O)c(-c2cc(C(F)(F)F)nc(-c3ccccc3)n2)c1	87.9*	i	119.0*	88.4*	95.3*	44.6	-459.8	99.3*	51.5*
C=CCOc1ccc(CN(C)c2ccc(S(=O)(=O)N3CCN(C)CC3)cc2[N+](=O)[O-])cc1	13.8	10.7	7.2	17.1	-4.9	0.8	·	·	·
COc1ccccc1N(Cc1ccccc1)S(=O)(=O)c1cccc(C(=O)Nc2ccccn2)c1	3.4	-324.5	5.2	32.3	66.6*	-7.4	-190.2	60.5*	91.0*
CCN(CC)S(=O)(=O)c1ccc(C2=NOC3(C2)N(C)c2ccccc2C3(C)C)cc1 (stereo not drawn)	21.0	-483.5	12.3	24.1	71.8*	-72.2	i	69.2*	79.1*
CCc1nc(SCC(=O)Nc2ccccc2Cl)n[nH]1	18.8	4.5	-4.3	-10.1	-16.0	0.6	·	·	·
O=C(CCn1nc(-c2ccccc2)ccc1=O)N1CCCC1	-0.8	-12.2	-8.6	-8.8	-25.9	-4.3	·	·	·
O=C(Nc1ccc2c(c1)CCCN2C(=O)c1ccccc1)c1ccccc1Br	-8.7	-333.3	15.0	28.3	79.0*	-12.9	-180.0	46.5*	77.5*
CSc1ccc(C2Nc3cccc4cccc(c34)N2)cc1	8.6	-265.9	4.1	-6.5	18.7	30.2	-70.6	·	·
Cc1nc2c(-c3ccc(F)cc3)cnn2c(N)c1-c1ccccc1	40.9	-310.2	3.7	67.9	91.0*	-35.7	-223.9	86.7*	110.2*
CCOC(=O)c1cnc(SCc2ccccc2)nc1N	-74.2	-260.7	0.0	8.5	-155.3	-77.3	-156.9	·	·
Fc1ccc(C2=Nn3c(nnc3-c3n[nH]c4c3CCC4)SC2)cc1	17.9	43.6*	-10.3	-7.9	76.1*	-8.7	53.4*	43.9*	81.8*
SMILES	Gli-Sufu block	697 NFkB inh	Beta apoptosis	CSC inhib	Mdm2-MdmX inh	Jurkat NFkB inh	697 NFkB conf	Mdm2 MdmX conf	Full FLuc ctr
Cn1c(=N)n(CC(=O)c2ccc(Cl)c(Cl)c2)c2ccccc21	9.4	-439.3	5.1	7.7	77.8*	-76.9	-414.0	73.5*	145.1*
CCOC(=O)N1CCC(NCCNC(=O)c2ccc(F)c(F)c2)CC1	13.9	18.6	-3.0	-1.3	2.2	19.6	·	·	·
C[C@H](CO)N1C[C@H](C)[C@@H](CN(C)C(=O)Nc2ccc3c(c2)OCO3)Oc2c(NC(=O)Nc3ccc(C(F)(F)F)cc3)cccc2C1=O	4.3	45.7*	3.3	39.3	79.8*	-3.3	16.1	69.1*	68.2*
Cc1nn(-c2ccccc2)c(C)c1/C=C/C(=O)OCC(=O)Nc1ccc(S(N)(=O)=O)cc1	4.9	5.6	-1.2	-2.0	3.9	10.7	·	·	·
N/C(=N\OC(=O)COc1ccc(Br)cc1Cl)c1ccccn1	-63.6	-316.9	-2.3	42.2	-54.7	-111.3	-315.1	·	·
Cc1cc(C)c2nc(-c3ccncc3)cc(C(=O)N3CCN(Cc4ccccc4Cl)CC3)c2c1	16.0	-19.0	·	1.8	45.6	2.5	·	·	·
COc1ccc(-c2cc(C(=O)N(C)CC(=O)Nc3ccccc3Br)c3ccccc3n2)cc1OC	10.9	44.4*	11.5	19.8	55.8*	19.7	20.9	49.3*	80.2*
O=C(NC1CCCc2c1cnn2-c1ccccc1F)c1ccccn1 (stereo not drawn)	20.9	i	-0.2	48.7	86.2*	-65.8	i	71.7*	28.6
CCc1nc2c(c(=O)c3ccccc3n2C)c(=O)n1CCc1ccc(OC)cc1	·	i	-0.1	-12.6	87.9*	-51.9	i	65.8*	122.6*
Cc1ccc(C2(c3ccc(C)cc3)CC2C(=O)Nc2ccc([N+](=O)[O-])cc2O)cc1 (stereo not drawn)	21.8	97.3*	124.5*	173.6*	95.8*	23.4	96.8*	93.1*	49.0*
COC(=O)Cc1c(C)c2ccc(OC3CCCCC3=O)c(C)c2oc1=O (stereo not drawn)	34.4	-35.2	24.5	-6.2	-20.6	4.2	·	·	·
CN(CCC1CCOCC1)C(=O)c1cc(COc2c(F)cccc2F)on1	5.3	-0.6	-3.6	-1.5	19.6	3.5	·	·	·
Cn1c(=NC(=O)CCl)sc2ccccc21	6.9	88.3*	-5.7	10.3	98.4*	46.0	79.0*	96.9*	28.7

Screening results from PubChem BioAssay.
